Key:
Test in all cases: PBM binding z-score (relative to random genomic background probes); higher = stronger binding; sequences stand for … in GC…GCGATTGACAGCGTAGAATGAAGG
[1] = system: FXR:RXRa (NR concentration 270 nM, RXRa partner concentration 90 nM)
Summary of the method: (§1)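 Random background probes are the reference for binding z-scores. These scores derive from regression-normalized fluorescence on custom Agilent 4×180K protein-binding microarrays incubated 1 h with ligand-free nuclear receptor dimers. Binding was detected with antibodies against each partner (one per run).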

[2] = system: LXRa:RXRa (NR concentration 270 nM, RXRa partner concentration 90 nM)
Summary of the method: as §1

[3] = system: LXRa homodimer (NR concentration 270 nM)
Summary of the method: as §1

[4] = system: LXRb:RXRa (NR concentration 270 nM, RXRa partner concentration 90 nM)
Summary of the method: as §1

[5] = system: LXRb homodimer (NR concentration 270 nM)
Summary of the method: as §1

[6] = system: PPARa:RXRa (NR concentration 270 nM, RXRa partner concentration 90 nM)
Summary of the method: as §1

[7] = system: PPARg:RXRa (NR concentration 180 nM, RXRa partner concentration 90 nM)
Summary of the method: as §1

[8] = system: PPARg:RXRa 270nM:90nM, anti-RXR (NR concentration 270 nM, RXRa partner concentration 90 nM)
Summary of the method: as §1

[9] = system: PPARg:RXRa 30nM:10nM, anti-RXR (NR concentration 30 nM, RXRa partner concentration 10 nM)
Summary of the method: as §1

[10] = system: PPARg:RXRa 90nM:30nM, anti-RXR (NR concentration 90 nM, RXRa partner concentration 30 nM)
Summary of the method: as §1

[11] = system: PPARg:RXRa DBDmut IVT, anti-RXR (DBD mutation: RXRa K156A/R161A, NR concentration 270 nM, RXRa partner concentration 90 nM)
Summary of the method: as §1

[12] = system: PPARg:RXRa IVT, anti-PPARg (NR concentration 270 nM, RXRa partner concentration 90 nM)
Summary of the method: as §1

[13] = system: PPARg DBDmut:RXRa IVT, anti-PPARg (DBD mutation: PPARg1 K132A/R137A, NR concentration 270 nM, RXRa partner concentration 90 nM)
Summary of the method: as §1

[14] = system: PPARg DBDmut IVT, anti-PPARg (DBD mutation: PPARg1 K132A/R137A, NR concentration 270 nM)
Summary of the method: as §1

[15] = system: PPARg homodimer (NR concentration 180 nM)
Summary of the method: as §1

[16] = system: PXR:RXRa (NR concentration 270 nM, RXRa partner concentration 90 nM)
Summary of the method: as §1

[17] = system: PXR homodimer (NR concentration 270 nM)
Summary of the method: as §1

[18] = system: RARa:RXR (NR concentration 270 nM, RXRa partner concentration 90 nM)
Summary of the method: as §1

[19] = system: RARa homodimer (NR concentration 270 nM)
Summary of the method: as §1

[20] = system: RARb:RXRa (NR concentration 270 nM, RXRa partner concentration 90 nM)
Summary of the method: as §1

Sequence	PBM binding z-score [1]	PBM binding z-score [2]	PBM binding z-score [3]	PBM binding z-score [4]	PBM binding z-score [5]	PBM binding z-score [6]	PBM binding z-score [7]	PBM binding z-score [8]	PBM binding z-score [9]	PBM binding z-score [10]	PBM binding z-score [11]	PBM binding z-score [12]	PBM binding z-score [13]	PBM binding z-score [14]	PBM binding z-score [15]	PBM binding z-score [16]	PBM binding z-score [17]	PBM binding z-score [18]	PBM binding z-score [19]	PBM binding z-score [20]
CGAACTAGGTCAGAACAGGACAATGAAGGATGAT	1.42	1.2	0.0697	0.618	-0.134	3.06	5.27	4.32	1.93	3.26	6.72	7.28	2.05	0.683	0.602	1.23	0.343	0.703	0.399	2.98
CCGGCTAGGTCATGGTCAGCTAATCTACAGTATG	3.61	2.64	0.191	1.89	0.207	3.42	1.86	2.4	0.212	1.38	3.44	2.65	-0.0629	-0.269	2.5	1.4	-0.16	2.53	0.954	3.91
CGTCCAAGGTCAATGTCAGTGAAAGAGACTCGAA	6.7	4.8	0.641	3.88	1.05	5.35	4.26	4.46	1.3	2.57	2.67	3.14	-0.322	-0.37	2.27	3.36	1.18	3.8	0.639	4.85
TCAAGTAGGTTACCAATGGGGCATTCAGCTTTCT	0.176	1.6	-0.145	1.17	-0.449	2.16	2.1	2.92	3.34	3.02	6.09	5.24	0.706	-0.182	0.999	0.326	-0.278	0.518	0.134	1.27
GCTGCTAGGTCAGGTTGGTCAGCTAGCGGGTACG	1.15	0.736	-0.0466	0.193	-0.466	1.36	-0.0149	0.792	-0.603	0.329	2.9	1.88	-0.638	-1.03	0.481	0.0467	-1.01	0.604	-0.467	3.38
CCTGCTAGGTCTTGGTCAGCTAATCTACAGTATG	-0.4	-0.437	-0.451	-0.509	-0.639	-0.469	-0.371	-0.599	-0.683	-0.872	0.846	-0.117	-0.408	-1.03	-0.24	-0.552	-0.561	-0.0179	-1.02	0.537
TCATATAGGTAAACAGGTGGAAGTCCGTAAGTTA	0.72	0.64	0.229	0.692	0.0407	1.43	1.16	2.43	4.15	3.06	4.42	3.02	0.862	0.82	1.12	0.46	0.859	0.577	0.928	0.625
CAAACTAGGTCACGAAAGGTCAAAGACGAATGAC	7.6	8.07	7.51	7.29	2.75	6.72	10.4	8.57	8.01	8.93	8.52	9.24	4.91	4.77	6.85	7.05	2.93	7.89	4.46	5.69
ACTAGCATGCCAAGGGTCACTCAAGATTAGTCCG	2.51	2.97	0.285	2.95	0.101	4.14	5.14	6.08	3.82	6.39	0.455	2.66	-0.409	0.469	2.73	3.31	-0.0678	4.02	0.721	3.38
ATCGAAAGGTCGAGGTGAGTACAGAGAAAGGGAA	4.22	3.51	0.276	2.53	0.653	4.64	3.5	3.96	1.38	2.61	0.64	2.65	1.01	0.9	1.64	3.27	0.251	3.11	1.29	4.14
CCAGACAGGCGAAAGGTAACTCAGTCTGGTACGC	-0.414	-0.478	-0.885	-0.448	-1.33	0.667	1.57	2.87	0.676	2.22	-0.357	-0.108	-0.986	-1.21	-0.19	-0.328	-0.718	-0.0922	-0.38	-0.0959
ACTAGCAGGCCAAGTTTGGGGCACTCAAACAAAG	-0.415	-0.546	-0.667	-0.397	-1.03	-0.148	-0.208	-0.509	-0.663	-0.441	0.771	0.921	-0.182	-0.0456	-0.843	-0.333	-0.763	0.00988	-0.881	0.744
CGAACGAGGGCATCAGTTGATAGCAAATGCCGAT	0.292	0.0604	-0.396	0.107	-0.651	1.19	1.1	0.934	-0.0649	0.293	2.85	1.94	-0.013	-0.142	-0.115	0.166	0.152	0.224	-0.261	2.03
AGAACGAGGGCAATGAGTTAATAGCACGGGTGGC	0.223	0.22	-0.363	-0.11	-0.589	1.34	1.56	1.23	-0.12	0.528	3.29	2.59	0.242	0.395	0.0728	1.43	2.98	0.239	-0.224	2.04
AGTCAAAGTTCAGGACGAGGTAACGTACAGCACG	4.02	3.94	1.42	1.7	0.128	3.3	4.64	4.76	2.19	3.73	-0.265	2.01	0.413	0.297	1.59	2.95	0.808	3.01	0.256	4.18
CGTCCATGGTCAAGGTCAGTGAAAGAGACTCGAA	1.92	1.67	0.03	1.6	-0.273	2.38	1.13	1.68	0.0317	0.977	0.484	1.54	-0.688	-0.778	1.17	1.78	0.42	2.23	0.236	3.59
ACTATTAGTTGACTTAGGGCAACGGATACGACGC	0.165	0.158	0.172	-0.137	0.447	-0.22	0.94	0.192	0.24	0.227	0.00929	0.309	1.35	1.09	0.328	0.113	0.452	0.313	0.0802	0.718
ACTAGCCGGCCAAGGGTCACTCAAGATTAGTCCG	2.41	2.53	0.141	2.59	-0.832	3.81	5.6	5.62	3.35	5.18	-0.188	2.25	-0.122	-1.13	0.922	3	-0.135	3.82	-0.211	3.41
CCTTACGGGTCACTGACAGGTTATAGGATTTGGA	4.95	4.33	0.341	3.36	-0.182	5.09	4.36	4.46	1.48	3.55	3.61	3.81	0.353	-0.0191	2.26	3.57	0.377	4.38	0.591	4.08
TCTTGTAGATCAAGCAGCTTAAGAAAGCCTGAGT	-0.352	-0.169	-0.373	-0.0264	-0.791	0.29	-0.61	1.03	2.17	1.5	1.1	0.213	-0.268	-0.032	0.0501	-0.0224	-0.129	-0.209	-0.515	-0.253
TCATATAGGTAAACTGGTGAAAGTCCGTAAGTTA	0.534	0.478	0.129	0.808	-0.0343	1.05	0.842	2.31	3.92	3.07	3.83	2.69	1.43	1.35	0.515	0.463	0.739	0.446	1.61	0.361
TCTATAAGTTGAAGGGCAACCGACGAGTCCGTTT	0.654	0.764	-0.0358	0.57	0.00788	1.27	0.844	2.82	3.72	3.29	2.03	0.839	0.713	0.947	0.68	0.812	0.652	0.558	0.192	1.93
ATACCAAGGTGATCGTGAGGTCGTTTATACTAAC	1.68	1.66	1.35	1.74	0.0373	1.69	0.492	0.454	-0.0827	0.159	0.676	1.12	0.496	0.607	0.889	3.27	2.05	2.19	0.982	1.51
AGAACGAGGGCACGCTTAGTTGATAGCAGAGTAG	0.731	0.538	-0.173	0.495	-0.638	2.26	2.16	1.86	0.46	1.5	4.36	4.09	0.457	0.676	0.226	0.718	-0.259	1.06	-0.203	2.66
AGAATGACGTTATACGTAGATCAGGGAAGAAAGT	-0.751	-0.685	-0.265	-0.753	-0.294	-0.611	0.583	-0.509	-0.197	-0.37	-1.31	-0.2	0.276	1.24	-0.321	-0.696	0.0404	-0.492	-0.733	-0.573
GGAACGAGGGCAATTTGATAGCAGAGTTTGATGG	0.502	0.242	-0.405	0.427	-0.315	1	1.04	0.751	0.15	0.401	3.43	2.2	-0.942	-0.307	0.234	0.484	0.475	0.401	-0.342	1.64
GGAACGAGGGCAAAGTTGATAGAATCTGTCGACG	1.44	1.1	-0.584	1.01	-0.45	4.17	6.84	7.15	6.22	7.35	4.01	4.36	0.353	-0.207	0.397	1.25	0.121	1.74	-0.438	2.32
TATACCGGGTCAAAGGCCAGAGTACGAATGTCGA	5.68	5.19	1.56	3.95	1.32	6.35	8.61	7.39	6.12	7.45	2.58	5.47	0.885	1.2	2.12	3.61	0.647	4.89	0.935	3.88

From the supplement of paper PMC6555819
